High-throughput results (PubChem)
A selection: hits, their analogues and other compounds. The true share with any hit is near 10%.
FLuc inh-1 = Firefly luciferase inhibition profiling of diverse chemical library using quantitative high-throughput screening | Potency, µM (series often up to 115 µM), actives largely listed as inhibitors | hit rate 2.5% among 76,000 | purified P. pyralis luciferase, luminescence, biochemical; also: % is scaled to controls: 0 for no effect and ±100 for the full control effect; nearly all actives have a fitted effect of over 65% in size
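Inhibitors were tested against purified firefly luciferase in a biochemical, low-substrate format (both substrates at 10uM) and luminescence measured with a CCD imager.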
NIH3T3 tox = Cytotoxic Profiling in NIH 3T3 Cell Line of Diverse Libraries Using Quantitative High-Throughput Screening; NIH 3T3 viability, CellTiter-Glo ATP luminescence, 48-72 h; Potency, µM (top dose mostly 96.7 µM), for the others: at the top dose activity change, negative = cytotoxicity, hits mostly inhibitors; hit rate 4.3% among 94,000; also: % is scaled to controls: 0 for no effect and ±100 for the full control effect; nearly all actives have a fitted effect of over 55% in size
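First NIH 3T3 cells are plated at 400 cells/well; next compound is pinned in; then plates incubate 48 or 72 hr at 37 °C; finally CellTiter-Glo is added and luminescence read after 10 min.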
GPT2 inhibitor = Primary qHTS assay for inhibitors of Glutamate pyruvate transaminase 2 (GPT2) | Alanine aminotransferase 2 (Homo sapiens), Q8TD30 | Recombinant GPT2, coupled pyruvate oxidase/HRP Amplex Red fluorescence | Potency, µM (titrated, usually from 57.7 µM), for the others: top-dose activity change, negative = inhibition, hits mostly inhibitors | hit rate 0.25% among 100,000 | AID 1671188, 2021; also: % is scaled to controls: 0 for no effect and ±100 for the full control effect; nearly all actives have a fitted effect of over 60% in size
Target sequence (Q8TD30 whole entry, looked up): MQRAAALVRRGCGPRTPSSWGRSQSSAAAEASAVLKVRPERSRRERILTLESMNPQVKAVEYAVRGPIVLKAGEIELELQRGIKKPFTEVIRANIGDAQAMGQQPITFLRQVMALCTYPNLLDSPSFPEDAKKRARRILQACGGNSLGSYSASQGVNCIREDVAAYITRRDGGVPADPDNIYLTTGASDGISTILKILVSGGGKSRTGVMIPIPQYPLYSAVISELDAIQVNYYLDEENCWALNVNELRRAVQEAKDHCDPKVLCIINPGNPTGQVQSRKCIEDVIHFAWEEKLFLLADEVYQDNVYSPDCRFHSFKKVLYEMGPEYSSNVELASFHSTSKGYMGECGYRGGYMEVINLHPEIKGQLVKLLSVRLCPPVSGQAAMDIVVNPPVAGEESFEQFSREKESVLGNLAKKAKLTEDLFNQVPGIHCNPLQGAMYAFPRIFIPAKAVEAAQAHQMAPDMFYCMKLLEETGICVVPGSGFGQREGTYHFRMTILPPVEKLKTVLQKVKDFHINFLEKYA
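Fluorescence read-out: pyruvate from GPT2 turnover coupled to pyruvate oxidase, HRP and Amplex Red (0.2mM ThPP, 0.2U/mL PO and HRP, 50uM Amplex final). Substrates 250uM a-KG, 2mM L-alanine; enzyme 10ng/uL; 30 min RT.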
NPR1 antag = Natriuretic polypeptide receptor (hNpr1) antagonism - Primary qHTS; HEK293 hNpr1 GloSensor cGMP, ANP-stimulated luminescence; hit rate 1.6% among 76,000; Potency, µM (titrated, usually from 46.3 µM), for inactives: at the highest dose activity change, negative = inhibition, hits mostly inhibitors; calls by dose curve; also: % is scaled to controls: 0 for no effect and ±100 for the full control effect; nearly all actives have a fitted effect of over 60% in size
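HEK293 cells stably expressing human Npr1 and cGMP GloSensor pGS-40F, loaded 2 h with 2% GloSensor reagent, given compound 30 min at room temperature. Luminescence read before and 20 min after 0.1 nM hNppA.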
HEK cytotox = Cytotoxic Profiling in HEK 293 Cell Line of Diverse Libraries Using Quantitative High-Throughput Screening | HEK 293 viability, ATP luminescence (CellTiter-Glo), 48-72 h | Potency, µM (doses to about 115 µM), for the others: at the top dose activity change, negative = cytotoxicity, hits mostly inhibitors | hit rate 6.6% among 94,000; also: % is scaled to controls: 0 for no effect and ±100 for the full control effect; nearly all actives have a fitted effect of over 60% in size
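ATP-coupled CellTiter-Glo luminescence served as viability read-out, recorded 10 min after reagent addition at room temperature. HEK 293 cells, 250 cells/well, had been incubated with pintool-transferred compound for 48 or 72 hr at 37 degree Celsius.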
FLuc SDR -ATP = Firefly luciferase (FLuc-C-HiBiT) SDR gain of signal screen - without ATP. shares compounds with FLuc inh-1. Purified FLuc-C-HiBiT, Nano-Glo HiBiT luminescence, no ATP. Potency, µM (doses to about 32.7 µM), inactives show at the top dose activation (signal gain), hits mostly activators. hit rate 7.8% among 1,300. AID 1963318, 2024; also: nearly all actives have a fitted effect of over 55% in size
FLuc SDR ATP = Firefly luciferase (FLuc-C-HiBiT) SDR gain of signal screen - plus ATP; AID 1963319, 2024; shares compounds with FLuc inh-1; purified FLuc-C-HiBiT + ATP, HiBiT complementation luminescence; Potency, µM (doses to about 32.7 µM), inactives show at the top dose activation (gain of signal), actives largely listed as activators; hit rate 8.7% among 1,300;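 also: signal reports ligand binding via conformational change of the enzyme rather than luciferase catalysis; % of control where 0% means no effect; nearly all actives have a fitted effect of over 55% in size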
FLuc inh-2 = Firefly luciferase (FLuc-C-HiBiT) enzymatic inhibition screen - Functional assay. shares compounds with FLuc inh-1. purified FLuc-C-HiBiT enzyme, luciferin luminescence. Potency, µM (series often up to 32.7 µM), without a hit: top-dose activity change, negative = inhibition, most hits filed as inhibitors. hit rate 42% among 1,300. AID 1963320, 2024; also: % is scaled to controls: 0 for no effect and ±100 for the full control effect; nearly all actives have a fitted effect of over 70% in size
* marks the source's active call; other numbers are inactive results; i = inactive; u = inconclusive; x = not tested or not shown; [ ] = dose if it differs, or a comment. Unless noted, calls follow the shape of the dose curve; as a rule, active = well fitted curve in the direction sought with a large enough effect; inconclusive = small, poorly fitted or top-dose-only effect, or another doubt; inactive = no such curve, though single readings can be large; an effect the other way counts as inactive or inconclusive. Potency is read from the fitted curve at half-maximal effect.

SMILES | FLuc inh-1 | NIH3T3 tox | GPT2 inhibitor | NPR1 antag | HEK cytotox | FLuc SDR -ATP | FLuc SDR ATP | FLuc inh-2
C=Cc1ccc(-c2nc3ccc(OC)cc3s2)cc1 | x | x | x | x | x | 12µM* | u | 0.44µM*
O=C(c1ccc(C(F)(F)F)cc1)N1CCC2(CC1)COc1ccccc1CN2 | i | -5% | 4% | -18% | -1% | x | x | x
Cn1cc(-c2cnc(Nc3ccc(N4CCOCC4)cc3)c3c2CCO3)cn1 | 4µM* | u | u | -18%[70.6 µM] | u | u | u | 14µM*
COc1ccc(-c2ccc3c(n2)CN(Cc2ccc(F)cc2)C(=O)CO3)cc1 | i | u | -1%[88.5 µM] | u | u | x | x | x
COc1ccc2cc(C3CN(C(=O)CCc4n[nH]c(C)n4)CCO3)ccc2c1 (stereo not given) | 2.5µM* | u | -3% | u | -24% | u | u | 9.9µM*
O=C(Nc1ccc(F)cc1)C1CCCN1c1nc2ncccc2o1 (stereo not given) | i | -11% | i | -4% | 2% | x | x | x
COc1ccc(-c2nc3c4cnn(-c5ccccc5F)c4ncn3n2)cc1 | x | x | x | x | x | 15% | 12% | u
O=C1N(CC2CC2)CCOC12CCN([S+](=O)([O-])c1ccccc1)CC2 | i | u | -11%[88.5 µM] | -2%[70.6 µM] | -17%[172 µM] | x | x | x
Cc1ccc(CN2CCc3nc(C(=O)Nc4ccccc4)oc3CC2)cc1 | 5µM* | u | -7%[88.5 µM] | 22µM* | u | 14%[49.3 µM] | 14%[49.3 µM] | u
O=C(O)[C@@H]1CN(Cc2ccccc2)C[C@@H]1C(=O)N1CCc2ccccc21 | i | -1% | u | 1% | i | 13% | 9% | 1%
COc1ccc(C[C@H](NC(=O)[C@@H]2C[C@H](NC(=O)Nc3cccc(SC)c3)CN2C(=O)CC(C)(C)C)C(N)=O)cc1 | i | -15% | -4% | -6% | 0% | x | x | x
CC(C)(C)c1ccc(C(=O)Nc2ccc([C@H]3OCC(=O)N[C@@H]3CO)cc2)cc1 | 10µM* | 89µM* | i | -1%[70.6 µM] | u | 27%[49.3 µM] | 16%[49.3 µM] | u
COCCn1c(=O)c2c(n1Cc1ccccc1)CN(C(=O)c1ccc(Oc3ccccc3)cc1)CC2 | i | u | -2% | -3% | u | x | x | x
CN1c2cc(C(=O)Nc3cc(F)ccc3F)ccc2C(=O)N2CCCCCC21 (stereo not given) | 11µM* | u | i | -6% | u | 12% | u | u
Oc1ccccc1CN1CCNc2cc(Nc3ccccc3)ncc2C1 | 5.6µM* | 32µM* | 3%[88.5 µM] | -25%[70.6 µM] | 28µM* | 17% | 12% | u
COc1ccc(-n2nc(C3CCN(C(=O)C4CC4)CC3)[nH]c2=O)cc1 | i | 2%[138 µM] | 4%[88.5 µM] | 2%[70.6 µM] | 0%[172 µM] | x | x | x
CN1c2cc(C(=O)Nc3cccc(F)c3)ccc2C(=O)N2CCCCCC21 (stereo not given) | 8.9µM* | u | i | -28% | u | 12% | 14% | u
COc1ccccc1OC(C)C(=O)Nc1cccc(-c2nc3ccccc3s2)c1 (stereo not given) | x | x | x | x | x | 10% | 7% | u
Cc1ccc(-n2nc(C)c([C@@H]3C=C[C@@H](NC(=O)NCc4ccccc4)C3)c2C)cc1Cl | 7.9µM* | u | u | u | -23%[172 µM] | 19%[49.3 µM] | u | u
Cc1nn(-c2ccccn2)c(C)c1[C@@H]1C=C[C@@H](NC(=O)CCC(=O)O)C1 | i | -9%[174 µM] | i | 0%[70.6 µM] | -23%[172 µM] | x | x | x
O=C(Nc1cc(Cl)cc(Cl)c1)c1ccn2nccc2c1 | 14µM* | u | i | -24%[70.6 µM] | -37%[172 µM] | 24%[49.3 µM] | 17%[49.3 µM] | u
CN1CCc2nc3sc(C(=O)Nc4cccc(C#N)c4)c(N)c3cc2C1 | x | x | x | x | x | 14% | 16% | -12%
Fc1ccc2nc([C@H]3CCN(Cc4ccccc4F)C3)[nH]c2c1 | 3.2µM* | 79µM* | i | u | u | 27%[49.3 µM] | 18%[49.3 µM] | 14µM*
COC1CCC12CCN(C(=O)C1CCOCC1)CC2 (stereo not given) | i | -8% | i | 5% | -21% | x | x | x
COc1cccc(-c2ncc3c(n2)OCCN(Cc2ccc(F)cc2F)C3=O)c1 | 13µM* | u | -3%[88.5 µM] | u | u | 13%[49.3 µM] | 10%[49.3 µM] | u
SMILES | FLuc inh-1 | NIH3T3 tox | GPT2 inhibitor | NPR1 antag | HEK cytotox | FLuc SDR -ATP | FLuc SDR ATP | FLuc inh-2
Cn1cc(-c2ccc(Cl)cc2)cc1C(=O)O | u | u | i | -4% | u | 10% | 10% | -15%
Cc1cc(-c2cc3c(cn2)CN(Cc2cnc[nH]2)CCN3)ccn1 | x | x | x | x | x | 29%[49.3 µM] | 19%[49.3 µM] | 18µM*
CCc1ccc(NC(=O)N2CCCC(c3noc(COc4ccccc4)n3)C2)cc1 (stereo not given) | 1.4µM* | u | i | u | u | u | u | 2.8µM*
COc1ccc(NC(=O)N2CCc3c(C(=O)Nc4ccc5c(c4)OCO5)cccc32)cc1 | 2.8µM* | -21% | i | 13µM* | u | 15% | 1.2µM* | 0.88µM*
CC(C)C1NC(=O)C2CCCN2C1=O (stereo not given) | x | x | i | x | x | x | x | x
OCCC1CN(Cc2cccn2-c2nccs2)CCN1Cc1ccc(F)c(F)c1 (stereo not given) | i | -24% | u | -6% | u | x | x | x
COc1ccc(-n2ncc3c(NC4CCCC4)ncnc32)cc1 | x | x | x | x | x | u | u | 1.8µM*
Cc1ccc2nc(C(=O)N3CCCC3c3cc(C(C)C)on3)cn2c1 (stereo not given) | 10µM* | -13% | -15% | 0% | -9% | 27% | 15% | u
CN(C)c1cccc(-c2cn(C)c(=O)n3cc(COc4ccnn4C)nc23)c1 | i | u | i | 5%[70.6 µM] | u | x | x | x
CCC(CC)n1ccc2c(C(=O)NCc3c(C)cc(C)[nH]c3=O)cc(C#N)cc21 | x | x | -2% | x | x | x | x | x
CC1CCN(c2ncnc3c2cnn3-c2ccc(F)cc2)CC1 | x | x | x | x | x | 19% | 19% | 11µM*
